Experimental data as given in PubChem BioAssay (NCI).
This is part of a sample that, as a whole, favours compounds with a hit. Of some 83,000 tested, about 20% had one in any assay.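 Testing used 96-well plates and a 48-hour single-concentration exposure. Example: -40 means 40% of the starting cells died.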 Unmarked numbers belong to inactive results. Calls of active or inactive are those of the source. Rule for the calls: active = growth percent below 10; inactive = the rest.

The compounds below were run on NCI-H522 lung (assay: NCI-60 one-dose screen, 48 h (100 = growth as untreated, 0 = no growth, -100 = all killed)). Settings: 10 µM unless noted.

| Compound | growth |
| --- | --- |
| CCOc1ccccc1/C=N\Nc1ccc(S(=O)(=O)c2ccc(N/N=C/c3ccccc3OCC)cc2)cc1 | 95.2% |
| Nc1ccc(Cl)c([N+](=O)[O-])c1 | 87.5% |
| Oc1ccc(N=Nc2nccs2)c(O)c1 | 41.5% |
| O=C(N[C@@H]1CCCc2ccccc21)[C@H](CCC(=O)N1CCN(C2CCCCC2)CC1)N1C(=O)[C@@H](N2C(=O)OC[C@@H]2c2ccccc2)[C@H]1/C=C/c1ccccc1 | 52.3% |
| Cc1ccc(NC(=S)/N=c2/n(-c3ccccc3)nc3n2CCN3C2=NCCN2)cc1 | 96.7% |
| CCCCC1COc2cccc3c2N1C=C/C3=C\C(=O)n1ccc2ccccc21 (stereo not drawn) | 56% |
| COc1cc(C)cc2oc3oc(=O)c(-c4nc5ccccc5s4)cc3c(=O)c12 | 95.7% |
| O=C(Nc1ccccc1)Nc1ccc(C(=O)/C=C/c2ccc(N3CCCC3)cc2)cc1 | 31.7% |
| COc1cc(C)cc2oc3oc(=N)c(C(=O)c4ccccc4)cc3c(=O)c12 | 96.8% |
| CC[C@]12C=CCN3CC[C@@]4(c5ccc(OC)cc5N(C)[C@H]4[C@@](O)(C(=O)OC)[C@@H]1OC(=O)CCC(=O)N[C@H](Cc1c[nH]c4ccccc14)C(=O)OC)[C@@H]32 | -16.2% [100 µM] (active) |
| CC(=O)OC[C@]12CC[C@@H]([C@@H](C)C(N)=O)[C@@H]1[C@H]1CC[C@@H]3[C@@]4(C)CC[C@H](OC(C)=O)C(C)(C)[C@@H]4CC[C@@]3(C)[C@]1(C)CC2 | -61.1% [100 µM] (active) |
| O=c1c2c3c(sc2n2cnnc2n1Cc1ccccc1)CCCC3 | 79.2% |
| COc1cc2c(c(OC)c1)C1c3cc(OC)ccc3NC(=O)N1CC2 (stereo not drawn) | 38.3% |
| O=c1cc(-c2ccccc2)oc2cc(OCc3cn(Cc4ccc(F)cc4)nn3)cc(O)c12 | 15.1% [100 µM] |
| CCN(CC)c1ccc2cc(NC(=O)OCCNC(=O)CCNC(=O)[C@H](CC(C)C)NC(=O)C(C)(C)NC(=O)C(C)(C)NC(=O)[C@H](CC(C)C)NC(=O)CCNC(=O)C(C)(C)NC(=O)[C@H](CC(C)C)NC(=O)CCNC(=O)[C@@](C)(CC)NC(=O)[C@H](C)NC(=O)CCNC(=O)C(C)(C)NC(=O)[C@H](C)NC(=O)[C@@H]3CCCN3C(=O)[C@@](C)(CC)NC(=O)[C@H](Cc3ccccc3)NC(=O)C3CCCN3C(=O)C(C)(C)NC(=O)C3CCCN3C(=O)C(C)(C)NC(C)=O)c(=O)oc2c1 (stereo partly drawn) | -82.3% (active) |
| CCCCCCCCCCCCCC[n+]1cccc(C(N)=O)c1 | -35.3% (active) |
| CCOC(CNC(=O)c1cccc([N+](=O)[O-])c1)OCC | 64.2% |

| Compound | growth |
| --- | --- |
| COc1ccc(/C=C/C=C\C(=O)c2ccc(-n3ccnc3)cc2)cc1 | 85.3% |
| CCNc1cc2c(cc1Br)-c1ccccc1C2=O | 93.6% |
| C[n+]1c(-c2ccccc2)c2cc(N)ccc2c2ccccc21 | -5.84% (active) |
| C/C=C/C1OC23CCCCC2C(C#N)(C(=N)O3)C1(C#N)C#N (stereo not drawn) | 74.1% |
| Fc1cc2[nH]ncc2c2c3c(c(-c4cn[nH]c4)nc12)CCCC3 | -9.92% (active) |
| CCOC(=O)c1nn(C2CCCCO2)c2ccc(NC(=O)CN3CCCC3)cc12 (stereo not drawn) | 97.9% |
| Nc1nnc(CSc2nnc3n(Cc4ccccc4)c(=O)c4c5c(sc4n23)CCCC5)s1 | 66.8% |
| O=S(=O)(NCc1ccccc1)c1ncnc2nc[nH]c12 | 95.5% |
| c1cc2ccc1CNCCN1CCNCc3ccc(cc3)Oc3ccc(cc3)CNCCN(CCNCc3ccc(cc3)O2)CCNCc2ccc(cc2)Oc2ccc(cc2)CNCC1 | -84.3% (active) |
| CS(=O)(=O)c1cccnn1 | 82% |
| N=C(N)c1ccc(-c2ccc(-c3ccc(-c4cccs4)s3)s2)cc1F | 100% |
| CCCSc1nc(N)nc2nc[nH]c12 | 88.4% |
| C[C@H]1[C@H](C)CC[C@]2(C(=O)O)CC[C@]3(C)C(=CC[C@@H]4[C@@]5(C)C/C(=C/c6cccnc6)[C@H](O)C(C)(C)[C@@H]5CC[C@]43C)[C@H]12 | -4.55% [100 µM] (active) |
| O=C1CC(c2ccccc2)Cc2nc3ccc(Br)cc3cc21 (stereo not drawn) | -3.56% (active) |
| C1=C[C@H]2O[C@@H]1c1ccc3[nH]ccc3c12 | 41.7% |
| CCN(CC)c1ccc(/C=C/c2ccc3cc(C)ccc3[n+]2CC)cc1 | -27.7% (active) |
